Assay outcomes: PubChem BioAssay, National Center for Advancing Translational Sciences (NCATS)
HCV inhibitor: qHTS Assay for Inhibitors of Hepatitis C Virus (HCV); Huh7.5.1 HCVcc-Cre infection, luciferase reporter, 44 h; Potency, µM (highest dose often 41.8 µM), without a hit: at the top dose activity change, negative = inhibition, most hits filed as inhibitors; 340,000 tested, 3.4% active; AID 651820, 2012; note: potency is the fitted concentration of half-maximal effect; % is set by controls: 0 for no effect and ±100 for the full control effect
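Infectious HCVcc-Cre (~0.5 moi) was added to cells just after compound, with cells seeded 4 h earlier at 1,000 per well. Luciferase activity after 44 h culture reported infection; substrate was incubated 15 min at room temperature before reading.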
Shiga toxin inh: A qHTS for Small Molecule Inhibitors of Shiga Toxin | inhibition, % at 38.7 µM | Vero cells, Shiga toxin protein synthesis inhibition reporter | 290,000 tested, 9.2% active; in the data active = inhibition mostly above about 28%, no sharp cut-off; inactive = mostly below about 43%; note: 0% is about no effect
HCMV antiviral: qHTS Assay for inhibitors of the human cytomegalovirus (HCMV); HFF cells, HCMV-luciferase reporter, 72 h; hits give low values; activity change, negative = inhibition, % at 57.5 µM; 410,000 tested, 4.5% active; in the data active = activity change below about -60%; inconclusive = no clear call, values can overlap the other calls; inactive = above about -39%; note: % is set by controls: 0 for no effect and ±100 for the full control effect
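Two-dose cell screen: HFF monolayers treated with compounds and infected with luciferase-expressing HCMV at 1 PFU/cell, 72 h at 37C, then lysed for luciferase measurement.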
Pf growth 48h: Primary qHTS for delayed death inhibitors of the malarial parasite plastid, 48 hour incubation. Potency, µM (highest dose often 28.7 µM), for inactives: top-dose activity change, negative = inhibition, hits mostly inhibitors. P. falciparum luciferase growth in erythrocytes, 48 h. 310,000 tested, 5.9% active; note: potency is the fitted concentration of half-maximal effect; % is set by controls: 0 for no effect and ±100 for the full control effect
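A one-generation exposure of luciferase-tagged malaria parasites in RPMI 1640/Albumax erythrocyte culture, 37 C and 5% CO2. Inhibition is inferred from decreased luminescence after adding detection reagent.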
Cycloheximide cs: Cycloheximide Counterscreen for Small Molecule Inhibitors of Shiga Toxin. 300,000 tested, 12% active. AID 2314, 2010. max response, %. cell reporter, cycloheximide protein synthesis inhibition counterscreen; in the data active = max response mostly above about 13%, no sharp cut-off; inactive = mostly below about 14%; note: read at 38.3 µM for the half of the compounds with a filed dose; 0% is about no effect
Pf growth 96h: Primary qHTS for delayed death inhibitors of the malarial parasite plastid, 96 hour incubation | P. falciparum luciferase reporter growth, 96 h | Potency, µM (highest dose often 28.7 µM), without a hit: at the top dose activity change, negative = inhibition, hits mostly inhibitors | 320,000 tested, 6.9% active | AID 504834, 2011; note: potency is the fitted concentration of half-maximal effect; % is set by controls: 0 for no effect and ±100 for the full control effect
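Plates of compound plus infected erythrocytes (2% hematocrit, 0.05% parasitemia final) incubate 96 hours, 37 C, 5% CO2. Detection reagent added; reduced luminescence from the parasites' luciferase reporter flags inhibition.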
* hit, by the source's call. Hits are enriched below; roughly 21% of the tested compounds scored in any of these assays. Unless noted, calls come from the whole dose curve; as a rule, active = well fitted inhibition curve with a large enough effect; inconclusive = small, poorly fitted or top-dose-only effect, or another doubt; inactive = no such curve, though single readings can be large or run the other way.

Cc1nn2c(N3CCN(C(=O)c4ccco4)CC3)cc(C(C)(C)C)nc2c1-c1ccc(Cl)cc1 was read as Shiga toxin inh 33.5, Pf growth 48h inconclusive, Cycloheximide cs 2.0 and Pf growth 96h inconclusive.
Screening COc1cc(-c2nnn(CC#N)n2)ccc1OCc1ccccc1 returned HCV inhibitor -20.9%, Shiga toxin inh 63.9*, HCMV antiviral 40.5, Pf growth 48h 151.5% and Cycloheximide cs 29.9*.
Screening Cc1cc2nc(SCCOC(=O)Nc3ccccc3)nc(C)c2cc1C returned HCV inhibitor -10.5%, Shiga toxin inh 30.9, HCMV antiviral -27.5, Pf growth 48h 13.8%, Cycloheximide cs -2.8 and Pf growth 96h 19.9%.
For Cn1c(CN2CCOCC2)nc2cc(NC(=O)c3ccc(F)cc3)ccc21 the results were HCV inhibitor inconclusive, Shiga toxin inh 53.8*, HCMV antiviral -75.4*, Pf growth 48h 7.4%, Cycloheximide cs 17.2* and Pf growth 96h 112.3%.
For CCOc1ccc(NC(=O)c2oc3ccccc3c2NC(=O)Cc2cccc(C)c2)cc1 the results were HCMV antiviral 9.6.
CCc1ccc(OC(=O)Cc2ccc(OC)c(S(=O)(=O)N3CCOCC3)c2)cc1 was read as HCV inhibitor 9.9%, HCMV antiviral -97.5*, Pf growth 48h 5.8% and Pf growth 96h 5.6%.
COc1ccc(NC(=O)C2CCCN(c3nnc(C)c4c(C)n(-c5ccccc5)nc34)C2)cc1Cl (stereo not drawn) was read as HCMV antiviral -90.0*.
Cc1ccc(S(=O)(=O)N2CCN(C(=O)CSc3ncn[nH]3)CC2)cc1 was read as HCV inhibitor 1.4%, HCMV antiviral -11.3, Pf growth 48h -23.6% and Pf growth 96h inconclusive.
`CCCN1C(=O)c2ccc(C(=O)Nc3cc(C)on3)cc2C1=O` gave HCV inhibitor 7.7%, Shiga toxin inh 6.3, HCMV antiviral 36.6, Pf growth 48h 12.6%, Cycloheximide cs 4.9 and Pf growth 96h 156.1%.
Screening CCOC(=O)CCNC(=O)N1CCCC(C(=O)c2cc(C)c(OC)c(C)c2)C1 (stereo not drawn) returned HCV inhibitor -15.0%, Shiga toxin inh -7.5, HCMV antiviral 45.6, Pf growth 48h 8.0%, Cycloheximide cs -4.4 and Pf growth 96h -8.2%.
C=CCNC(=O)C1CC(=O)N(c2ccc(OCC(=O)Nc3ccccc3)cc2)C1 (stereo not drawn) was read as HCV inhibitor -13.9%, Shiga toxin inh 47.9*, HCMV antiviral 126.9, Pf growth 48h 143.9% and Cycloheximide cs 30.1*.
`C#CCOCCOCCOCCNc1nc(N2CCN(C(=O)CCCCCCCCCCNC(=O)[C@H](CCCCN)n3cc(C)nn3)CC2)nc(N2CCN(C(=O)CCCCCCCCCCNC(=O)[C@H](CCCN=C(N)N)n3cc(C[C@@H](C)CC)nn3)CC2)n1` gave HCV inhibitor inconclusive, Pf growth 48h 1.85µM* and Pf growth 96h 1.47µM*.
Screening CC1CCN(c2ncnc3c2cnn3-c2ccc(F)cc2)CC1 returned HCMV antiviral 81.2.
`CCc1ccccc1NC(=O)CCC(=O)N1CC(C)Oc2ccc(C)cc21` (stereo not drawn) gave HCMV antiviral -2.2.
CN(CC(=O)Nc1c(F)cccc1F)Cc1cccs1 was read as HCV inhibitor -7.2%, Shiga toxin inh 35.3, HCMV antiviral -30.3, Pf growth 48h 15.6%, Cycloheximide cs 14.2* and Pf growth 96h 39.8%.
O=C(CSc1ncnc2c1cnn2-c1ccc(Cl)cc1)NCc1ccc2c(c1)OCO2 was read as HCV inhibitor 17.8%, Shiga toxin inh 21.8, HCMV antiviral 61.3, Pf growth 48h 35.9%, Cycloheximide cs 6.8 and Pf growth 96h 69.3%.
`CC(C)(C)n1[nH]c2c3c(ccc2c1=O)C(=O)c1ccccc1C3=O` gave HCV inhibitor inconclusive, Shiga toxin inh 44.2, HCMV antiviral 16.8, Pf growth 48h 1.31µM* and Cycloheximide cs 24.2*.
